Screening data (PubChem)
Many of the other results were omitted from the sample, so hits are more common in it than they were.
Cycloheximide cs: Cycloheximide Counterscreen for Small Molecule Inhibitors of Shiga Toxin | cell reporter, cycloheximide protein synthesis inhibition counterscreen | 12% of 300,000 active | max response, % | AID 2314, 2010; in the data active means max response mostly above about 13%, no sharp cut-off; inactive means mostly below about 14%; further: read at 38.3 µM for the half of the compounds with a filed dose; 0% is about no effect
FBPA Giardia inh: qHTS Assay for Inhibitors of Fructose-1,6-bisphosphate Aldolase from Giardia Lamblia; Potency, µM (highest dose often 59.6 µM), for inactives: at the highest dose activity, negative = inhibition, hits mostly inhibitors; AID 2451, 2010; A8B2U2; 0.71% of 290,000 active; purified Giardia FBPA; further: potency means the concentration at half of the fitted maximal effect; on the % scale 0 is the no-effect control and ±100 the full control effect; nearly all actives have a fitted effect of over 55% in size
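Giardia FBPA (40 nM reagent) was preincubated 10 min at RT with compound (up to 57.5 uM final), then substrate plus GAPDH/TPI/NAD/arsenate coupling system with diaphorase/resazurin was added; resorufin fluorescence (525/598 nm) was read after 20 min.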
Sm TGR block: qHTS Assay for the Inhibitors of Schistosoma Mansoni Peroxiredoxins; purified TGR, DTNB reduction, TNB absorbance 405 nm; Potency, µM (highest dose often 114 µM), for the others: top-dose activity change, negative = inhibition, most hits filed as inhibitors; 3% of 360,000 active; AID 485364, 2010; further: potency means the concentration at half of the fitted maximal effect; on the % scale 0 is the no-effect control and ±100 the full control effect; nearly all actives have a fitted effect of over 60% in size
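TGR 20 nM + NADPH 100 uM (dispensed conc.), cpd preinc 15 min RT; start with NADPH (500 uM addition) then DTNB (15 mM addition). Kinetic TNB absorbance, 405 nm filter. Four-parameter Hill fit across titration.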
LmPK inh: qHTS Assay for Inhibitors of Leishmania Mexicana Pyruvate Kinase (LmPK); purified LmPK, Kinase-Glo ATP luminescence, 1 h; Potency, µM (titrated, usually from 57.5 µM), inactives show at the highest dose activity change, negative = inhibition, hits mostly inhibitors; 0.37% of 290,000 active; AID 1721, 2009; Q27686; further: potency means the concentration at half of the fitted maximal effect; on the % scale 0 is the no-effect control and ±100 the full control effect
Target sequence (Q27686 whole entry, looked up): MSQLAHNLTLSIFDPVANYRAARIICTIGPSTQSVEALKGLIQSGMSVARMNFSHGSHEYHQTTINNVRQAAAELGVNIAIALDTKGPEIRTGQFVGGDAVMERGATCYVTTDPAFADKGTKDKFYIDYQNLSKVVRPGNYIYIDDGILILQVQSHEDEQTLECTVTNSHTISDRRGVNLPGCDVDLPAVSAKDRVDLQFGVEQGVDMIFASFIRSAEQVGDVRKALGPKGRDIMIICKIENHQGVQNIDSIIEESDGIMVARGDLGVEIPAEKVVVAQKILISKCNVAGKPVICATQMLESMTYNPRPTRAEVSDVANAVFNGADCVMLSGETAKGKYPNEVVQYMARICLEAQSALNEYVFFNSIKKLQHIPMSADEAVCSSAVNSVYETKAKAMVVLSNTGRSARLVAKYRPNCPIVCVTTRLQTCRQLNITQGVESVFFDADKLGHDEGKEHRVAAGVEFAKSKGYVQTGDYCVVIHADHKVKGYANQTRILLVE
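qHTS format; LmPK 0.1 nM; substrates PEP 0.5 mM and ADP 0.1 mM. One-hour room-temperature incubation, then coupled luciferase luminescence; 0.5 nM enzyme wells mark activation.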
Tb PYK inh: qHTS of Trypanosoma Brucei Inhibitors | pyruvate kinase (Trypanosoma brucei), Q57TT1 | TbPYK enzyme, Kinase-Glo Plus ATP luminescence, 45 min | Potency, µM (doses to about 76.8 µM), without a hit: at the top dose activity, negative = inhibition, hits mostly inhibitors | 0.12% of 410,000 active | AID 624173, 2012; further: potency means the concentration at half of the fitted maximal effect; on the % scale 0 is the no-effect control and ±100 the full control effect; nearly all actives have a fitted effect of over 50% in size
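Readout: single end-point luminescence (Kinase-Glo Plus, 10 min). Reaction conditions were TbPYK/substrate plus 130 uM ADP, 45 min at RT, pH 7.2 TEA buffer. No-enzyme wells served as controls, and data were normalized before concentration-response fitting.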
Shiga inhibitor: A qHTS for Small Molecule Inhibitors of Shiga Toxin | Vero cells, Shiga toxin protein synthesis inhibition reporter | inhibition, % at 38.7 µM | 9.2% of 290,000 active | AID 2315, 2010; in the data active means inhibition mostly above about 28%, no sharp cut-off; inactive means mostly below about 43%; further: 0% is about no effect
* marks the source's active call; other numbers are inactive results; ? = inconclusive; . = no result given; [ ] = another dose, or the depositor's remark. Unless noted, the call rests on the fitted dose curve; in most records, active means well fitted curve in the direction sought with a large enough effect; inconclusive means small, poorly fitted or top-dose-only effect, or another doubt; inactive means no such curve, though single readings can be large; an effect the other way counts as inactive or inconclusive.

SMILES	Cycloheximide cs	FBPA Giardia inh	Sm TGR block	LmPK inh	Tb PYK inh	Shiga inhibitor
Cc1ccc(CNC(=O)c2cc(Cl)cc(Cl)c2)n1C	2	-14%	32µM*	1%	6%	-6
Cc1ccc(CSc2nnc(SCC(=O)N/N=C/c3c[nH]c4ccccc34)s2)cc1	19*	?	-4%	6%	-1%	42
N#C/C(=C\c1cccc(F)c1)c1nc(-c2cc3ccccc3oc2=O)cs1	.	.	-12%	.	-12%	.
c1csc(CNc2ncncc2-c2ccoc2)c1	.	-8%	.	.	.	.
COc1ccc(Nc2n[nH]c(C)c2[N+](=O)[O-])cc1	32*	0%	.	-1%	9%	100*
Cc1ccc(CCNC(=O)c2cccc(N3CCCC3=O)c2)cc1	22	.	-2%	-9%	6%	66*
CCOc1ccccc1C(=O)Nc1ccc(S(=O)(=O)Nc2nccc(C)n2)cc1	-2	?	32µM*	-6%	2%	-5
C/C(=N\NC(=O)c1c(Br)c(C)nn1C)c1ccc(NC(=O)c2ccoc2C)cc1	44*	2%	8%	-9%	0%	40*
O=c1n(-c2ccccc2)c(=O)n2n1CC(O)C2	-5	2%	7%	1%	0%	-14
CCn1c(CN2CCOCC2)nnc1SCC(=O)Nc1ccc(C(C)=O)cc1	-1	.	-3%	-6%	1%	-3
CCCN1CCN(C(=S)Nc2ccc([N+](=O)[O-])cc2)CC1	-1	-3%	-1%	-5%	-10%	2
COc1cc(/C=C(\C#N)c2nc3ccccc3o2)ccc1O	24*	-2%	-7%	-3%	-6%	42
COc1ccc(NC(=O)CSc2nc3ncccc3[nH]2)cc1OC	-2	-15%	1%	0%	.	28
COc1ccc(C(=O)N/N=C/c2c[nH]c3ccccc23)cc1	31*	25%	-1%	2%	-8%	69*
O=S(=O)(/C=C/c1ccccc1)Oc1ccccc1	28*	6%	-22%	-1%	1%	21
O=C(c1ccc2c(=O)n(Cc3ccc(Cl)cc3)c(=S)[nH]c2c1)N1CCCC1	2	-12%	-7%	0%	0%	1
COc1ccc(-n2nc(C(=O)Nc3ccc(Cl)cn3)c3c4ccccc4n(C)c3c2=O)cc1Cl	.	.	13%	.	8%	.
Cc1ccc(NC(=O)c2nc3nccc(C)n3n2)c(C)c1	30*	11%	5%	-4%	1%	80*
CCOc1cc(CNc2ccc3c(c2)OCCO3)cc(Br)c1OCC(N)=O	20*	-4%	0%	5%	-13%	29
CC(=O)Nc1ccc(NC(=O)CSc2nccn2Cc2ccco2)cc1	17*	.	0%	0%	9%	60*
CCOC(=O)C1(Cc2ccccc2)CCCN(Cc2ccncc2)C1 (stereo not drawn)	1	0%	-23%	17%	-2%	3
Cc1ccc(NC(=O)c2ccc(NCCN)c([N+](=O)[O-])c2)cc1	20*	5%	-6%	0%	2%	33*
COc1ccc(NC(=O)CSc2nnc(NC(=O)C3CC3)s2)cc1OC	5	.	2%	-7%	8%	14
Cc1ccc2sc(-c3ccc(NC(=O)/C=C\C(=O)O)cc3)nc2c1	40*	3%	-26%	-4%[11.5 µM]	?	112*
N#CC1=C2SCN(Cc3ccccc3)CN2C(=O)CC1c1ccc2c(c1)OCO2 (stereo not drawn)	-1	0.89µM*	3.5µM*	-6%	?	-5
SMILES	Cycloheximide cs	FBPA Giardia inh	Sm TGR block	LmPK inh	Tb PYK inh	Shiga inhibitor
C/C(=N\NC(=O)CSCc1ccccc1Cl)c1cccc(NC(=O)c2ccccc2)c1	0	1%	0%	5%	2%	13
O=C(CCl)Nc1cn(-c2ccccc2)nc1-c1ccc(F)cc1	24*	-3%	32µM*	1%	0%	19
COc1ccc(Cl)cc1NC(=O)Cn1ncc2c3ccccc3n(Cc3ccccc3)c2c1=O	.	.	-9%	.	2%	.
O=C(Nc1cccc(C(=O)N2CCN(c3ccc(F)cc3)CC2)c1)c1nsc2ccccc12	.	.	10%	.	-5%	.
C=CCNc1nc(N)c(C(=O)Nc2cc(C)on2)s1	19*	?	-4%	-25%	-1%	38*
COc1ccc(Cl)cc1NC(=O)Cn1ccn(Cc2ccc(C)cc2)c(=O)c1=O	.	.	-8%	.	5%	.
O=C(Cn1cc(C(F)(F)F)cc(Cl)c1=O)NCCc1ccc(Cl)cc1Cl	-4	4%	-1%	2%	-1%	-3
O=C(c1cc(COc2c(F)cccc2F)on1)N1CCN(C2CCCCC2)C(=O)C1	3	8%	-7%	-4%	-1%	1
O=C(O)CCc1ccc(-c2ccc(F)cc2)n1NC(=O)c1ccco1	-2	-1%	40µM*	0%	2%	15
O=C(NCCC1CC1(Cl)Cl)Nc1ccccc1 (stereo not drawn)	19	2%	6%	5%	4%	53*
O=C1c2cc(Br)ccc2O[C@@H](c2ccc3c(c2)OCO3)[C@@H]1O	.	3%	.	.	.	.
CN(CCN1CCOCC1)C(=O)c1cc(COc2ccc(F)c(F)c2)on1	34*	.	30%	-3%	-2%	88
O=C(NNS(=O)(=O)c1ccccc1)c1cccc(F)c1	1	-14%	56µM*	28%	10%	.
Cc1nc(-c2ccccn2)sc1C(=O)Nc1ccc(F)cc1	19*	-2%	4%	5%	-3%	5
CCOc1ccc(NC(=S)NC(=O)C2CCCC2)cc1	16*	.	?	2%	-11%	69*
CC(C)c1nnc(NC(=O)COc2ccc3ccccc3c2)s1	-2	.	0%	2%	0%	7
O=CN(/C=C1\Sc2ccccc2C1=O)Cc1ccccc1	40*	-3%	-15%	13%	6%	67*
O=C1/C(=C/c2cccc(O)c2)SC(=S)N1CC1CCCO1 (stereo not drawn)	32*	-2%	-5%	4%	1%	72*
C#C[C@]1(OC(=O)CCCCCC)CC[C@H]2C3CCC4=CC(=O)CC[C@@H]4[C@H]3CC[C@@]21C (stereo partly drawn)	.	.	.	.	1%	.
Cc1nn(C(=O)c2cccs2)c(N)c1-c1ccccc1	35*	0%	-14%	0%	-6%	68*
Cc1ccc(Nc2nc(-c3c(C)nc4ncccn34)cs2)cc1	-1	-24%	-23%	0%	1%	-5
CCc1ccc(C2CC(=O)c3c([nH]c(C(=O)OCCOc4ccccc4)c3C)C2)cc1 (stereo not drawn)	.	.	7%	.	-5%	.
O=C(CSCc1cnn(-c2ccccc2)c1-n1cccc1)NCc1ccc(F)cc1	.	.	9%	.	-1%	.
